In test [1] the test system is HaCat. In words: Cytotoxic Profiling of Annotated Libraries Using Quantitative High-Throughput Screening (AID 1296008). For max response: % is set by controls: 0 for no effect and ±100 for the full control effect. The settings on record: Five cell lines viability, CellTiter-Glo ATP luminescence, 48-72 h; max response: active compounds read low. Summed up: (§1)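 Cytotoxicity was measured as CellTiter-Glo ATP luminescence, read after 10 min at room temperature. Compound treatment of the cells lasted 48 or 72 hr at 37 degrees Celsius in a qHTS format.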
In general terms: ATP-based viability assays read luminescence as a measure of living cells.

Another test deals with KB-3-1. The description is as above. The settings on record: Five cell lines viability, CellTiter-Glo ATP luminescence, 48-72 h; max response: active compounds read low. The gist of the method: as §1
The subject of a further test is NIH3T3. The test is described as above. The settings on record: Five cell lines viability, CellTiter-Glo ATP luminescence, 48-72 h; max response: active compounds read low. The gist of the method: as §1
A further test has as its system MCC-26. Briefly: qHTS assay to identify novel small-molecules to repurpose for Merkel cell carcinoma treatment (AID 1296009). As to conditions: MCC and control cell lines, CellTiter-Glo viability, 72 h; series mostly up to 46 µM. Summed up:
(§2)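 Cell viability measured by CellTiter-Glo following 72 hr compound treatment at 37 degree celsius, with NPC and MIPE libraries tested in 8- and 11-point concentration series.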
Background: Quantitative high-throughput screening tests each substance at several concentrations.

Another test has as its system HEK293. In words: Cytotoxic Profiling of Annotated Libraries Using Quantitative High-Throughput Screening (AID 1296008). For max response: % is set by controls: 0 for no effect and ±100 for the full control effect. As to conditions: Five cell lines viability, CellTiter-Glo ATP luminescence, 48-72 h; max response: active compounds read low. Summed up: as §1
A further test relates to MCC-13. Briefly: qHTS assay to identify novel small-molecules to repurpose for Merkel cell carcinoma treatment (AID 1296009). As to conditions: MCC and control cell lines, CellTiter-Glo viability, 72 h; series mostly up to 46 µM. The gist of the method: as §2
For a further test, the system named is MKL-1. The test is described as above. The settings on record: MCC and control cell lines, CellTiter-Glo viability, 72 h; series mostly up to 46 µM. The gist of the method: as §2
For another test, the system named is UISO. The description is as above. As to conditions: MCC and control cell lines, CellTiter-Glo viability, 72 h; series mostly up to 46 µM. Summed up: as §2
A further test relates to PC26. Briefly: qHTS profiling for inhibitors of Plasmodium falciparum proliferation (AID 504749). The settings on record: P. falciparum in erythrocytes, SYBR Green DNA, 72 h; series mostly up to 28.7 µM. The gist of the method: (§3)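 In a 72 h erythrocytic culture (37 C, humidified, 5% CO2) at 2.5% hematocrit and 0.3% starting parasitemia, compounds were tested; SYBR Green I in detergent lysis buffer stained parasite DNA overnight.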

Another test concerns PC49. Described as above. The settings on record: P. falciparum in erythrocytes, SYBR Green DNA, 72 h; series mostly up to 28.7 µM. The gist of the method: as §3
In the next test the test system is SC27B. The test is described as above. As to conditions: P. falciparum in erythrocytes, SYBR Green DNA, 72 h; series mostly up to 28.7 µM. Summed up: as §3
The test system of a further test is TAB109. The test is described as above. The settings on record: P. falciparum in erythrocytes, SYBR Green DNA, 72 h; series mostly up to 28.7 µM. Summed up: as §3
A further test relates to TAB113. The description is as above. The settings on record: P. falciparum in erythrocytes, SYBR Green DNA, 72 h; series mostly up to 28.7 µM. The gist of the method: as §3
A further test concerns TAB165. The test is described as above. As to conditions: P. falciparum in erythrocytes, SYBR Green DNA, 72 h; series mostly up to 28.7 µM. The gist of the method: as §3
The subject of a further test is W2. Described as above. As to conditions: P. falciparum in erythrocytes, SYBR Green DNA, 72 h; series mostly up to 28.7 µM. Summed up:
as §3

For a further test, the system named is MKL-2. In words: qHTS assay to identify novel small-molecules to repurpose for Merkel cell carcinoma treatment (AID 1296009). The settings on record: MCC and control cell lines, CellTiter-Glo viability, 72 h; series mostly up to 46 µM. The gist of the method: as §2
Test [2] concerns HACAT. The description is as above. As to conditions: MCC and control cell lines, CellTiter-Glo viability, 72 h; series mostly up to 44.8 µM. The gist of the method:
as §2

Several values for one entry are separate records, joined by “and”; a condition that tells them apart may be missing. Equal values may be shown once. Inconclusive results are not listed. Values without a mark were called inactive. Activity calls are given as the source filed them. Calls come from the whole dose curve; as a rule, active = well fitted inhibition curve with a large enough effect; inconclusive = small, poorly fitted or top-dose-only effect; inactive = flat fitted curve, though single readings scatter.
Note: nearly all actives have a fitted effect of over 60% in size.
Potency is the fitted concentration of half-maximal effect.

For `COc1cc(OC2CCN(C)CC2)ccc1Nc1ncc2c(n1)n(C1CCCC1)c(=O)n2C`, the Potency is 13.2 µM (active) in the test on HaCat [1], 4.18 µM (active) in the test with KB-3-1 and 18.7 µM (active) in the test with NIH3T3. Besides, the Potency entry in the test on MCC-26 was “inactive”.
In the case of `O=C(O)c1ccc2cc(-c3ccc(O)c(C45CC6CC(CC(C6)C4)C5)c3)ccc2c1`, the Potency is 1.87 µM (active) in the test on HEK293; 1.66 µM (active) in the test with NIH3T3; 2.64 µM (active) in the test with MCC-13; 2.96 µM (active) in the test on MCC-26; 2.35 µM (active) in the test on MKL-1; 1.18 µM (active) in the test with UISO. The max response in the test with KB-3-1 is 7.83%.
As to `CN(c1ncccc1CNc1nc(Nc2ccc3c(c2)CC(=O)N3)ncc1C(F)(F)F)S(C)(=O)=O`, the Potency is 3.72 µM (active) in the test with HEK293; 16.6 µM (active) with HaCat [1]; 7.43 µM (active) in the test with KB-3-1; 9.35 µM (active) with MKL-1; 11.8 µM (active) with UISO.
Take `C[C@@H](Oc1cc(-n2cnc3ccc(CN4CCN(C)CC4)cc32)sc1C(N)=O)c1ccccc1C(F)(F)F`: the values for the Potency in the test on KB-3-1, in the test with NIH3T3 and with MKL-1 were 0.0118 µM (active), 0.662 µM (active) and 0.0296 µM (active), respectively.
Regarding `COC(=O)C1=C(C)NC(C)=C(C(=O)OCCN2CCN(C(c3ccccc3)c3ccccc3)CC2)C1c1cccc([N+](=O)[O-])c1` (stereo not given), the Potency was 1.9 µM (active) in the test with PC26; 5.01 µM (active) with PC49; 2.24 µM (active) in the test on SC27B; 3.55 µM (active) in the test on TAB109; 2 µM (active) in the test on TAB113; 2.24 µM (active) with TAB165. For the same molecule, the values for the Potency in the test on W2 and in the test with HEK293 were 1.35 µM (active) and 11.9 µM (active), respectively. The max response in the test with KB-3-1 is -4.82%. For the same molecule, the Potency entry in the test with MCC-26 is “inactive”.
For the molecule `COc1ccc(OC)c(-c2nnc3ccc(-c4ccc(OC)c(O[C@@H]5CCOC5)c4)nn23)c1`, the Potency in the test with HEK293 was 8.33 µM (active); with HaCat [1], 1.46 µM (active); in the test with KB-3-1, 6.51 µM (active); in the test with NIH3T3 it was 33.2 µM (active); with MKL-2, 18.7 µM (active).
As to `COC(=O)Nc1nc2ccc(C(=O)c3ccc(F)cc3)cc2[nH]1`, the result with HaCat [1] was inactive. In the test with KB-3-1, the Potency is 833 nM (active) and 1.46 µM (active). In the test with HACAT [2], the Potency entry is “inactive”.
In the case of `O=C(O)CO.[NH2-].[NH2-].[Pt+2]`, the Potency result in the test on PC26, in the test on PC49, in the test with SC27B, with TAB109, in the test with TAB113 and with TAB165 was “inactive” in each case. Also, the Potency entry with W2 was “inactive”.
With `CC(=O)Nc1sc2c(c1-c1nc3ccccc3s1)CNC2`, the Potency in the test on HEK293 was 11.8 µM (active); in the test with KB-3-1, 23.5 µM (active); in the test with UISO, 8.33 µM (active). Also, the Potency result with MCC-13 and in the test on MCC-26 was “inactive” each time.
Turning to `CCCCc1nc2cc(C=CC(=O)NO)ccc2n1CCN(CC)CC`, the Potency with HEK293 was 3.72 µM (active); in the test with HaCat [1], 4.69 µM (active); in the test on KB-3-1, 2.64 µM (active); in the test on NIH3T3, 4.18 µM (active); in the test on MCC-13, 7.43 µM (active); with MCC-26 it was 8.33 µM (active). In addition, the Potency in the test on MKL-1 is 3.32 µM (active); in the test with MKL-2 it was 0.526 µM (active).
Consider `CC(C)c1ccccc1Cc1cc(C(=O)Nc2ccc(S(=O)(=O)c3ccccc3C(C)(C)C)cc2)c(O)c(O)c1O`, for which the Potency in the test on KB-3-1 was 8.33 µM (active); in the test with MKL-1 it was 26.4 µM (active). The Potency result in the test with MCC-26 and in the test with MKL-2 was “inactive” each time.
With `C=CC(=O)Nc1cc2c(Nc3ccc(F)c(Cl)c3)ncnc2cc1C#CC(C)(C)N1CCN(C)CC1`, the Potency with HEK293 was 2.96 µM (active); in the test with HaCat [1], 2.09 µM (active); in the test with MCC-13, 11.8 µM (active); with MCC-26 it was 10.5 µM (active); in the test on MKL-1, 6.62 µM (active); in the test with UISO it was 7.43 µM (active).
In the case of `O=C(CCCCCCNC(=O)c1cnc(N(c2ccccc2)c2ccccc2)nc1)NO`, the Potency in the test with HEK293 was 13.2 µM (active) and 7.31 µM (active); with HaCat [1], 16.6 µM (active); in the test on KB-3-1, 11.8 µM (active) and 8.2 µM (active); in the test on MKL-1, 9.35 µM (active); in the test with MKL-2 it was 5.9 µM (active).
For the molecule `COc1ccc(C(=O)CC2(O)C(=O)Nc3c(Cl)ccc(Cl)c32)cc1` (stereo not given), the Potency in the test with HEK293 is 2.64 µM (active); with HaCat [1], 4.11 µM (active); with KB-3-1, 3.72 µM (active) and 5.17 µM (active); in the test on NIH3T3 it was 9.35 µM (active) and 2.91 µM (active); in the test with UISO, 5.26 µM (active).
For the molecule `COc1cc2ncn(-c3cc(OCc4ccccc4C(F)(F)F)c(C(N)=O)s3)c2cc1OC`, the Potency with HEK293 is 0.469 µM (active); in the test on KB-3-1, 0.418 µM (active). In addition, the max response with NIH3T3 was -29.2%. For the same molecule, the Potency result with MCC-26 and with MKL-2 was “inactive” each time.
`CC(C)(O)CCc1ccc(OCc2cc(-c3cccc(OC(F)F)c3)c3ncccc3c2)cc1`: the call in the test on HaCat [1] was inactive. The max response in the test with NIH3T3 was 4.85%. Besides, the Potency result with HACAT [2], in the test on MCC-13, with MCC-26, with MKL-1, in the test on MKL-2 and in the test on UISO was “inactive” in each case.

The values are drawn from PubChem BioAssay (NCATS).
